# From PubChem BioAssay (NCI)
# About 83,000 compounds went through this panel and 20% of them were active in at least one assay; those are over-represented in the sample as a whole.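 48-hour exposure, single concentration, 96-well plates; percent growth endpoint where 0 means no net growth. Active: below 10.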 Unmarked numbers belong to inactive results. Activity calls are given as the source filed them.
# Tested on: EKVX NSCLC
# Assay: NCI-60 one-dose screen, 48 h (100 = growth as untreated, 0 = no growth, -100 = all killed)
# Conditions: 10 µM unless noted
row,SMILES,growth
1,O=C(COc1cccc(/C=C2\Cc3ccc(Cl)cc3C2=O)c1)Nc1nccs1,98.1%
2,O=C(Cn1ccnc1)Nc1ccc(-c2nc3ccccc3s2)cc1,61.4%
3,CN1CCC(CNc2ccc3ncc(-c4cccc(OC(F)(F)F)c4)n3n2)CC1,4.31% (active)

# Tested on: SN12C renal
# Assay: as above
# Conditions: 10 µM unless noted
row,SMILES,growth
1,C=CC(=O)N1CCC(Oc2cc3c(Nc4ccc(Cl)c(Cl)c4F)ncnc3cc2OC)CC1,15.8%
2,FC(F)(F)c1ccc(CNc2ccc(Cc3c[nH]c4ncc(Cl)cc34)cn2)cn1,52.2%
3,O=S1(=O)OC(c2cc(Cl)c(O)c(Br)c2)(c2cc(Cl)c(O)c(Br)c2)c2ccccc21,90.6%
4,CC(C)(C)OC(=O)N1CCC(O)[C@@H](O[Si](c2ccccc2)(c2ccccc2)C(C)(C)C)[C@H]1/C=C/c1ccccc1 (stereo partly specified),73%
5,Cc1cn(-c2cc(NC(=O)c3ccc(C)c(Nc4nccc(-c5cccnc5)n4)c3)cc(C(F)(F)F)c2)cn1,66.9%
6,Cc1cnc(Nc2ccc(OCCN3CCCC3)cc2)nc1Nc1cccc(S(=O)(=O)NC(C)(C)C)c1,12.6%
7,Cc1cccc(C)c1N1C(c2ccccc2)=NNC12C=CC(=O)c1c(O)cccc12 (stereo unspecified),72.5%
8,C=CC(=O)Nc1cccc(Nc2nc(Nc3ccc(N4CCN(C(C)=O)CC4)cc3OC)ncc2C(F)(F)F)c1,20.7%
9,COc1ccc(/C(C)=C(\c2ccc(Cl)cc2)c2ccc(OCCN3CCCCCC3)cc2)cc1,55.3%
10,Cc1cc(C(=O)Nc2cc(Oc3ccc4nc(NC(=O)C5CC5)cn4n3)ccc2C)n(C)n1,37.8%
11,CO[C@H](C(=O)N[C@@H](CCCCNC(=O)OCc1ccccc1)C(=O)OC(C)(C)C)[C@@H]1Cc2cc3cc(OC4CC(OC5CC(O)C(O)C(C)O5)C(O)C(C)O4)c(C)c(O)c3c(O)c2C(=O)[C@H]1OC1CC(OC2CC(OC3CC(C)(O)C(O)C(C)O3)C(O)C(C)O2)C(O)C(C)O1 (stereo partly specified),-7.42% (active)
12,CCN(CCCOc1ccc2c(Nc3cc(CC(=O)Nc4cccc(F)c4)[nH]n3)ncnc2c1)CCOP(=O)(O)O,79%
13,CC/C=C\C[C@H]1C/C=C2/C(=O)C=C[C@@H]2C/C=C\CCCC(=O)O1,-27.8% (active)
14,Cc1cn(-c2cc(NC(=O)c3ccc(C)c(Nc4nccc(-c5cnccn5)n4)c3)cc(C(F)(F)F)c2)cn1,56.5%
15,COc1cc2ncnc3c2cc1OCCCCCN(C)Cc1ccc(Br)cc1N3,32.5%
16,C[C@@]1(C(=O)Nc2ccc(F)nc2)CCCN1c1nc(Nc2cc(C3CC3)[nH]n2)c2cccn2n1,34.6%
17,C[C@]12O[C@H](C[C@]1(O)CO)n1c3ccccc3c3c4c(c5c6ccccc6n2c5c31)CNC4=O,-42% (active)
18,CCN1CCN(CCCN(C[C@H]2Cc3ccccc3CN2)[C@H]2CCCc3cccnc32)CC1,83.8%
19,COCc1c(-c2ccc(NC(=O)Nc3cc(C(F)(F)F)ccc3F)c(F)c2)c2c(N)ncnn2c1CN1CCOCC1,-10.8% (active)

row,SMILES,growth
1,COc1cc2cc(NCc3ccc(F)cc3)nc(C)c2cc1OC,51%
2,CC(=O)C1=C(C)NC(SCc2nnc(-c3ccc(C)cc3)o2)=NC1c1ccc(F)cc1 (stereo unspecified),93.1%
3,N#CC[C@H](C1CCCC1)n1cc(-c2ncnc3[nH]ccc23)cn1,66.3%
4,Cc1ccc(-[n+]2c3cc(N)c(C)cc3nc3cc(C)c(Nc4ccccc4)cc32)cc1,-70.6% (active)
5,COc1cc2cc(NCc3ccc(Cl)cc3)nc(C)c2cc1OC,42%
6,CC(=O)c1cnc2ccc(-c3cc(Cl)c(O)c(Cl)c3)nc2c1NC1CCC(CN(C)C)CC1 (stereo unspecified),-7.95% [2.5 µM] (active)
7,CCN(CC)c1cc2oc3cc(N)cc(=N)c-3nc2cc1C,31.1%
8,CO[C@H]1C[C@@H]2CC[C@@H](C)[C@@](O)(O2)C(=O)C(=O)N2CCCC[C@H]2C(=O)O[C@H]([C@H](C)C[C@@H]2CC[C@@H](O)[C@H](OC)C2)CC(=O)[C@H](C)/C=C(\C)[C@@H](O)[C@@H](OC)C(=O)[C@H](C)C[C@H](C)\C=C/C=C/C=C/1C,44.3%
9,COc1cccc(NC(=O)Nc2ccc(Nc3ncnc4sc5c(c34)CCN(C(=O)CCl)C5)cc2)c1,96.3%
10,CCN(CC)CCNC(=O)c1c(C)[nH]c(/C=C2\C(=O)Nc3ccc(F)cc32)c1C,26%
11,CO[C@@H](C)Cn1c(=O)n(C)c2cnc3ccc(-c4cncc(C(C)(C)O)c4)cc3c21,14.5%
12,Cc1c(N)ccc(-c2ccc(N)c(C)c2S(=O)(=O)O)c1S(=O)(=O)O,106%
13,CNC(=O)c1cc(Oc2ccc(NC(=O)Nc3ccc(Cl)c(C(F)(F)F)c3)c(F)c2)ccn1,-40.4% (active)
14,COCCOc1cnc2ccn([C@H](C)c3nnc4c(F)cc(-c5cnn(C)c5)cn34)c(=O)c2c1,86.3%
15,N#Cc1c(-c2ccc(Cl)cc2)csc1NC(=O)Nc1cccc(C(F)(F)F)c1,-17.2% (active)
16,CC(=O)C1CC(C)CCC1C(C)C (stereo unspecified),83.8%
17,O=C(COc1cccc(/C=C2\Cc3ccc(Cl)cc3C2=O)c1)Nc1nccs1,89.3%
18,O=C(Cn1ccnc1)Nc1ccc(-c2nc3ccccc3s2)cc1,84.6%
19,CN1CCC(CNc2ccc3ncc(-c4cccc(OC(F)(F)F)c4)n3n2)CC1,-81.2% (active)
